Results with a measured potency or affinity are listed apart. Active and inactive are the calls of the source.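 Rule for the calls: active = compounds lowering cell ATP signal whose fitted half-effect concentration is at most twice the top tested dose; inconclusive = flat curves with 30 to 70% signal loss, or poor fits; inactive = the rest.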
Test: HepG2 cell cytotoxicity, dose response, cytotoxicity control, ATP luminescence, dry powder (AID 652118)
Details: HepG2 viability, CellTiter-Glo ATP luminescence, 48 h; series mostly up to 26 µM

Q: For `CCOC(=O)C1CCN(C(=O)OC(C)(C)C)CC1`, which outcome is on record?
A: inactive

Q: With `C=CCOc1ccc(CN2CCC(CCOc3ccccc3)(C(=O)NC3CCCC3)CC2)cc1Cl` as the compound, how does the outcome read?
A: inactive

Q: For `CCOC(=O)C1(Cc2cccc(OC)c2)CCN(Cc2ccc(O)c(Cl)c2)CC1`, which outcome is on record?
A: inactive

Q: With `CCOC(=O)C1(CCOc2ccccc2)CCN(Cc2ccc(OC)cc2)CC1` as the compound, how does the outcome read?
A: inactive

Q: With `C/C1=C\C[C@H](OC(=O)c2ccc(O)cc2)/C(C)=C/[C@@H](O)C(C)(C)CCC1` as the compound, how does the outcome read?
A: inactive

Q: With `O=C(N1CCCC1)C1(CCOc2ccccc2)CCN(Cc2ccc(O)c(Cl)c2)CC1` as the compound, how does the outcome read?
A: inactive

Q: For `O=C(NC1CCCC1)C1(CCOc2ccccc2)CCN(Cc2ccc(O)c(Cl)c2)CC1`, which outcome is on record?
A: inactive

Q: Which outcome does the source give for `CCOC(=O)C1(Cc2ccccc2)CCN(Cc2ccc(O)c(Cl)c2)CC1` here?
A: inactive

Q: With `C=CCOc1ccc(CN2CCC(CCOc3ccccc3)(C(=O)O)CC2)cc1Cl` as the compound, how does the outcome read?
A: inactive

Q: For `CCOC(=O)C1(CCOc2ccccc2)CCN(Cc2ccc(O)cc2)CC1`, which outcome is on record?
A: inactive

Q: For `O=C(Nc1ccccc1)C1(CCOc2ccccc2)CCN(Cc2ccc(O)c(Cl)c2)CC1`, which outcome is on record?
A: inactive

Q: For `CCOC(=O)c1c(CN2CCN(CCO)CC2)n(-c2ccccc2)c2cc(Br)c(O)cc12`, which outcome is on record?
A: inactive

Q: Which outcome does the source give for `CCNC(=O)C1(CCOc2ccccc2)CCN(Cc2ccc(O)c(Cl)c2)CC1` here?
A: inactive

Q: With `CCOC(=O)C1(CCOc2ccccc2)CCN(Cc2ccc(O)c(Cl)c2)CC1` as the compound, how does the outcome read?
A: inactive

Q: For `CCN(C)C(=O)C1(CCOc2ccccc2)CCN(Cc2ccc(O)c(Cl)c2)CC1`, which outcome is on record?
A: inactive

Q: With `CCOC(=O)C1(CCOC)CCCN(Cc2ccc(Cl)cc2)C1` (stereo not drawn) as the compound, how does the outcome read?
A: inactive

Q: With `CCOC(=O)C1(CCOc2ccccc2)CCN(Cc2cccc(Cl)c2)CC1` as the compound, how does the outcome read?
A: inactive

Q: Which outcome does the source give for `CCOC(=O)C1(CCOc2ccccc2)CCN(Cc2ccc(OC)c(Cl)c2)CC1` here?
A: inactive

Q: Which outcome does the source give for `CCOC(=O)C1(CCOc2ccccc2)CCN(C(=O)c2ccc(O)c(Cl)c2)CC1` here?
A: inactive

Q: With `C/C1=C\[C@@H](O)C(C)(C)CCCC2(C)OC2C[C@@H]1OC(=O)c1ccc(O)cc1` (stereo partly drawn) as the compound, how does the outcome read?
A: inactive

Q: Which outcome does the source give for `CCOC(=O)C1(CCOC)CCN(Cc2ccc(O)c(Cl)c2)CC1` here?
A: inactive

Q: With `C=CCOc1ccc(CN2CCC(CCOc3ccccc3)(C(=O)N(C)CC)CC2)cc1Cl` as the compound, how does the outcome read?
A: inactive

Q: With `C=CCOc1ccc(CN2CCC(CCOc3ccccc3)(C(=O)NCC)CC2)cc1Cl` as the compound, how does the outcome read?
A: inactive

Q: With `CCOC(=O)C1(CCOc2ccccc2)CCN(Cc2ccc3[nH]c(=O)oc3c2)CC1` as the compound, how does the outcome read?
A: inactive

Q: With `C=CCOc1ccc(CN2CCC(CCOc3ccccc3)(C(=O)N3CCCC3)CC2)cc1Cl` as the compound, how does the outcome read?
A: inactive

Q: With `CC(C)(C)OC(=O)C1(CCOc2ccccc2)CCN(Cc2ccc(O)c(Cl)c2)CC1` as the compound, how does the outcome read?
A: inactive

Q: For `C=CCOc1ccc(CN2CCC(CCOc3ccccc3)(C(=O)OCC)CC2)cc1Cl`, which outcome is on record?
A: inactive

Q: With `CC(C)OC(=O)C1(CCOc2ccccc2)CCN(Cc2ccc(O)c(Cl)c2)CC1` as the compound, how does the outcome read?
A: inactive
